The source of these data is ChEMBL document CHEMBL4513216, “Probing the Open Global Health Chemical Diversity Library for Multistage-Active Starting Points for Next-Generation Antimalarials” (ACS Infect Dis, 2020).

SMILES strings stand for the structures. In all, about 65,000 compounds went through this assay and about 2,100 (3.2%) showed an effect of 50% or more. The median lay at about -52%. This excerpt belongs to a sample that is enriched for strong results.

For the experiment, the system named is Plasmodium falciparum. Briefly: Screen against P. falciparum Asexual Blood Stage (ABS), at 5uM. The format is functional, Dd2. As to conditions: tested at 5 uM.
Turning to `COc1cc(CNC(C)Cn2cccn2)cc2c1OCCO2` (stereo not drawn), the INHIBITION is reported as -31%.

With `c1ccc(COC[C@@]23CCC[C@@H]2CN(Cc2ccccn2)C3)nc1`, the INHIBITION was -56.9%.

For `c1cncc(OC[C@@H]2CC[C@H]3[C@H](CCN3Cc3cccs3)O2)c1`, the INHIBITION was -15.5%.

On to `Cc1ccccc1SC1CCN(C(=O)C2[C@H]3CNC[C@@H]23)CC1` (stereo partly drawn), for which the INHIBITION was 73.3%.

For `CN(C)C(=O)[C@@H]1C[C@@H]2CCN(Cc3ccncc3)C[C@@H]2O1`, the INHIBITION is reported as -19.3%.

Turning to `Cc1ncc(CN(Cc2ccccn2)Cc2ccccc2Cl)n1C`, the INHIBITION came out at 91.6%.

With `CCC(O)Cn1cc(C2=CCN(Cc3ccc(OC)cc3)CC2)cn1` (stereo not drawn), the INHIBITION came out at 68.7%.

For the molecule `CN1CCn2c(-c3cccc(F)c3)cnc2C12CCN(CC1CC1)CC2`, the INHIBITION is 76.5%.

For `Cc1c(-c2ccccc2)nc2c(c(C)c(C)n2CCN(C)C)c1N`, the INHIBITION is reported as 80.1%.

As to `O=C1CSC(c2ccc(O)cc2)c2c(n(C3CCOCC3)[nH]c2=O)N1` (stereo not drawn), the INHIBITION is -92.3%.

With `CCC(CC)NCC(C)Oc1cccnc1` (stereo not drawn), the INHIBITION is given as -116%.

Turning to `COc1ncccc1CN1C[C@@H]2CN(c3ncccn3)C[C@@H]2C1`, the INHIBITION worked out at 5.48%.

With `OC(CNCc1ccccc1C(F)(F)F)c1ccccc1` (stereo not drawn), the INHIBITION was 82.4%.

As for `CCc1ccc(CN(C)c2ccc(-c3nc(COC)no3)cn2)nc1`, the INHIBITION stood at 78.4%.

As to `NC(=O)CN1CCCCC1c1ccc(-n2ccnc2)nc1` (stereo not drawn), the INHIBITION is on record as -59.6%.

As to `Cc1nc(CN)cc(N2CCC(O)(c3ccc(Cl)cc3)CC2)n1`, the INHIBITION came to 72.2%.

Regarding `CCCc1nc(N2CCCN3CCC[C@H]3C2)c2cnn(C)c2n1`, the INHIBITION is recorded as -7.45%.

Take `CN1CCN(c2ccccc2CNC(=O)Cc2ccccc2F)CC1`: the INHIBITION came to 77%.

For the molecule `CN(C)c1ncc2c(n1)C1(CCN(Cc3cccnc3)C1)COC2` (stereo not drawn), the INHIBITION came to -4.75%.

Take `Cn1ccnc1CN1CCN2C[C@H](OCc3cccnc3)C[C@H]2C1`: the INHIBITION is recorded as -52.6%.

On to `Cn1nc(-c2ccccc2)cc1[C@H]1CN2CC[C@H]1C[C@@H]2CNS(C)(=O)=O`, for which the INHIBITION was 15%.

In the case of `COCCNC(=O)[C@@]12CCO[C@@H]1CCN(Cc1c(C)noc1C)C2`, the INHIBITION is given as -191%.

With `Cn1ccnc1CN1CC[C@H]2CO[C@H](CNc3ncccn3)[C@H]2C1`, the INHIBITION is -52.6%.

Consider `C[C@@H]1CN(Cc2cccnc2)C[C@]1(C)O`, for which the INHIBITION is -61.6%.

In the case of `COCCn1ccnc1CN(Cc1ccccn1)Cc1sccc1C`, the INHIBITION came to 92.9%.

Regarding `Cc1cc(CN2C[C@@H]3COC[C@]3(c3nnc(C)o3)C2)no1`, the INHIBITION is -26.2%.

With `Cc1cccc(CN2CCN3C[C@H](Oc4cncnc4)C[C@H]3C2)n1`, the INHIBITION was -87%.

Consider `CCC(=O)NCC(=O)NCC1(c2c(F)cccc2F)CCCC1`, for which the INHIBITION is 73.7%.
